Laboratory results published in PubChem BioAssay (Tox21).
Inconclusive results are not listed. A structure can be active in one record and inactive in another. Activity calls are given as the source filed them. Calls follow the shape of the full dose curve.

What follows are compounds tested against Thyrotropin receptor (Homo sapiens) (UniProt P16473) (assay: qHTS assay to identify small molecule antagonists of the thyroid stimulating hormone receptor (TSHR) signaling pathway (AID 1259385; also: nearly all actives have a fitted effect of over 20% in size)). Conditions: TSHR-HEK293 cAMP HTRF, TSH-stimulated antagonist mode; series mostly up to 92.4 µM; activity change, negative = inhibition: at the top concentration.
Thyrotropin receptor (Homo sapiens), sequence (P16473 whole entry, looked up): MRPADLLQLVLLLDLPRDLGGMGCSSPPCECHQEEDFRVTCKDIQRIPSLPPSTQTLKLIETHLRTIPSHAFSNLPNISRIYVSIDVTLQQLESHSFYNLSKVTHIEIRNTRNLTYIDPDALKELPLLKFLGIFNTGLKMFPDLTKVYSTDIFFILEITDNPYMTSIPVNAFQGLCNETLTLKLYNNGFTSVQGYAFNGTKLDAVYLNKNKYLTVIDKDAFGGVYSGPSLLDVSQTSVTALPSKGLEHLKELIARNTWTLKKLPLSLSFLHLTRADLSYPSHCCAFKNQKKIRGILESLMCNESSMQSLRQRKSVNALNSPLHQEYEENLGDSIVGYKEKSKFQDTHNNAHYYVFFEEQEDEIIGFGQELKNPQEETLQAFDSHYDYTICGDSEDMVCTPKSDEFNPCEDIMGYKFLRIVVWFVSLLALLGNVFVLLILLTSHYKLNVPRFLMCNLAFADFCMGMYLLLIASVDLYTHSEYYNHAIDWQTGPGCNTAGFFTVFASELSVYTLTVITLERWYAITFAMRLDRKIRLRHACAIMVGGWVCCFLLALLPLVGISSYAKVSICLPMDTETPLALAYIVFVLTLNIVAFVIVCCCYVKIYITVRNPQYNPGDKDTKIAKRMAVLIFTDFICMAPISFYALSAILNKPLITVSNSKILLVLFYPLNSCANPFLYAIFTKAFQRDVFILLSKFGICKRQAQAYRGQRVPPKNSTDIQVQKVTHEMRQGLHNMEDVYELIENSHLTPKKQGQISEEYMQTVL
Description: U.S. Tox21 Program National Center for Advancing Translational Sciences [NCATS] NIH Chemical Genomics Center [NCGC] U.S. Environmental Protection Agency [EPA] National Institutes of Environmental Health Sciences [NIEHS] National Toxicology Program [NTP] U.S. Food and Drug Administration [FDA] Tox21 Assay Overview: TSHR is the receptor for thyrotropin (thyroid stimulating hormone or TSH), a member of the glycoprotein hormone family. TSH is released by the anterior pituitary gland and is the main regulator of thyroid gland growth and development. Upon binding circulating thyrotropin, a G-protein signal cascade activates adenylyl cyclase and […] cAMP concentration is increased. cAMP is a key second messenger involved extensively in cellular signal transduction pathways associated with the majority of G-protein coupled receptors (GPCRs). The activation of these GPCRs by neurotransmitters, lipids, nucleotides, peptides and hormones results in the activation or the inhibition of plasma membrane-bound adenylate cyclase through heterotrimeric G-proteins. A cell-based TSHR assay can be used to screen chemical compounds that modulate TSHR either in agonist or antagonist mode.
Tox21 Assay Protocol Summary: TSHR-Hek293 cells were dispensed at 800 cells/4uL/well in 1536-well white plates using a Multidrop dispenser. After the assay plates were incubated at a 37C/5% CO2 incubator for 18 hrs, 23 nL of compounds dissolved in DMSO, positive controls or DMSO only was transferred to the assay plate by a pin tool, followed by 1 ul medium containing Ro20-1724. For the antagonist mode screening, 1 uL of TSH was added on the top of the cell/compound mixtures to achieve a final agonist concentration of 1.5 ng/mL. After 30 min of incubation at room temperature, 2.5 ul/well of cAMP-d2 and 2.5 ul/well of anti-cAMP-cryptate were added respectively into the assay plates using a Flying Reagent Dispenser. The plates were incubated at room temperature for 1 hr. The fluorescence intensity in the plates was measured using an Envision plate reader. Each test compound was measured at 15 concentrations and in triplicates.
% is scaled to controls: 0 for no effect and ±100 for the full control effect; potency is read from the fitted curve at half-maximal effect.

Structure (SMILES) | Potency | activity change, negative = inhibition
NNCCc1ccccc1 | inactive | –
Oc1ccc(Cl)cc1Cc1cc(Cl)ccc1O | inactive | –
Cc1ccc(-c2cc(C(F)(F)F)nn2-c2ccc(S(N)(=O)=O)cc2)cc1 | inactive | –
Cc1cccc2n[nH]nc12 | inactive | –
O=C1NCC2(CCN(CCc3ccccc3)CC2)O1 | – | 1.88% [at 42.5 µM] (inactive)
CCCNC(C)C(=O)Nc1ccccc1C (stereo not given) | – | 1.72% [at 42.5 µM] (inactive)
Nc1nc(=S)c2[nH]cnc2[nH]1 | inactive | –
Cc1cc(C(C)(C)C)c(O)c(C(C)(C)C)c1 | inactive | –
CC[C@@H](N)CO | – | 0.909% (inactive)
O=C(Cl)c1cccc(C(=O)Cl)c1 | inactive | –
Oc1c(Cl)cc(Cl)c(Cl)c1Cc1c(O)c(Cl)cc(Cl)c1Cl | inactive | –
NCCO | inactive | –
CCCCCCCCCCCCCCCCCl | – | -1.34% [at 19 µM] (inactive)
COC(=O)[C@H]1[C@H]2C[C@@H]3c4[nH]c5cc(OC)ccc5c4CCN3C[C@H]2C[C@@H](OC(=O)c2cc(OC)c(OC)c(OC)c2)[C@@H]1OC | inactive | –
c1ccc2c(c1)CCCC2C1=NCCN1 (stereo not given) | – | 0.729% [at 42.5 µM] (inactive)
NC(Cc1ccc(Cl)cc1)C(=O)O (stereo not given) | – | 0.481% [at 0.349 µM] (inactive)
CCc1cc(C(C)(C)C)c(O)c(C(C)(C)C)c1 | inactive | –
CCCC(=O)c1ccccc1 | – | 3.43% (inactive)
CC1=C(C=O)C(C)(C)CC=C1 | – | 0.97% (inactive)
Cc1scc2c1N(C(=O)CN1CCN(C)CC1)c1ccccc1NC2=O | – | -4.66% [at 42.5 µM] (inactive)

Structure (SMILES) | Potency | activity change, negative = inhibition
COC(=O)/C=C/c1ccccc1 | – | -0.775% (inactive)
N[C@@H]1CONC1=O | – | -5.03% [at 42.5 µM] (inactive)
CCN1CCCC1CNC(=O)c1cc(S(=O)(=O)CC)c(N)cc1OC (stereo not given) | – | -5.54% [at 42.5 µM] (inactive)
COc1cc(C(=S)N2CCOCC2)ccc1O | – | -4.18% [at 42.5 µM] (inactive)
CCC(CO)(CO)COCC(CC)(CO)CO | – | 0.798% (inactive)
Nc1ccc2cc3ccccc3cc2c1 | inactive | –
CCOC(=O)C(C)C(C)=O (stereo not given) | – | 1.17% (inactive)
CC(COc1ccccc1)N(CCCl)Cc1ccccc1 (stereo not given) | inactive | –
C=CC(=O)OCCCCCCOC(=O)C=C | inactive | –
CCC(C)(Oc1ccc(C2(c3ccc(OC(C)(CC)C(=O)O)cc3)CCCCC2)cc1)C(=O)O (stereo not given) | – | -2.31% [at 42.5 µM] (inactive)
OCCOCCN1CCN(C(c2ccccc2)c2ccc(Cl)cc2)CC1 (stereo not given) | – | -1.33% [at 42.5 µM] (inactive)
CCN(CC)c1ccc2c(C)cc(=O)oc2c1 | inactive | –
CN(C)c1ccc(C(=C2C=CC(=[N+](C)C)C=C2)c2ccccc2)cc1 | 29.8 µM (active) and inactive | –
C1COC(NC(C2CC2)C2CC2)=N1 | – | 3.43% [at 42.5 µM] (inactive)
Cc1occc(=O)c1OC(=O)C(C)C | – | 0.498% (inactive)
O=c1n(CC2CO2)c(=O)n(CC2CO2)c(=O)n1CC1CO1 (stereo not given) | inactive | –
CC(C)(C)NCC(O)c1cc(O)cc(O)c1 (stereo not given) | – | 7.31% [at 42.5 µM] (inactive)
CCn1c2ccccc2c2cc(N)ccc21 | inactive | –
c1ccc2n[nH]nc2c1 | inactive | –
O=C1CC2(CCCC2)CC(=O)N1CCCCN1CCN(c2ncccn2)CC1 | inactive | –
